How the values were obtained:
Details in all cases: concentration: 1 μM, replicates: in singlicate; n = 1
ULK2 = system: ULK2
ULK3 = system: ULK3
VEGFR2 = system: T1, VEGFR2
T1 construct: gene KDR

VPS34 = system: T2, VPS34
T2 construct: gene PIK3C3

VRK2 = system: VRK2
WEE1 = system: WEE1
WEE2 = system: WEE2
WNK1 = system: WNK1
WNK2 = system: WNK2
WNK3 = system: WNK3
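Note: KINOMEscan kinase panel screen.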

Compound	%Inh (ULK2) [%]	%Inh (ULK3) [%]	%Inh (VEGFR2) [%]	%Inh (VPS34) [%]	%Inh (VRK2) [%]	%Inh (WEE1) [%]	%Inh (WEE2) [%]	%Inh (WNK1) [%]	%Inh (WNK2) [%]	%Inh (WNK3) [%]
CCc1nc(-c2cccc(C)c2)c(-c2ccnc(NC(=O)c3ccccc3)c2)s1	9	14	0	14	0	0	10	0	59	0
Cc1ccc(NC(=O)c2cccc(C#N)c2)cc1-c1ccc(C(=O)Nc2ccncc2)cc1 [GSK1398463]	0	15	11	0	0	0	0	17	6	18
Cl.Cl.c1ccc(-c2cc3ccncc3cc2OC2CCNCC2)cc1 [GSK1122999]	0	4	0	67	0	5	11	7	0	0
CC(C)(C)OC(=O)NC1CCCN(c2cc(-c3ccc4c(N)n[nH]c4c3)nc(N)n2)C1 (centres unmarked) [GSK2286096]	0	0	0	0	0	17	0	6	70	8
Clc1cc(Nc2ncnc3cc[nH]c23)ccc1OCc1ccccn1	14	21	6	13	9	0	0	0	1	20
COc1cc2c(Nc3cccc(NC(=O)c4ccccc4)c3)ncnc2cc1OCCCN1CCOCC1 [GSK223810]	0	24	28	0	10	0	40	4	10	0
C[C@@H]1CCN(C(=O)CO)C[C@@H]1N(C)c1ncnc2[nH]ccc12	0	12	0	0	0	0	0	0	0	0
O=C(NCCCN1CCCC1=O)c1cnc(NCc2cc(Cl)ccc2Cl)nc1NC1CCNCC1	0	0	0	0	70	0	0	0	0	0
CC(=O)Nc1n[nH]c2ncc(-c3ccccc3)cc12 [SB-548492]	35	30	18	7	0	0	20	0	0	0
CCC(CC)(CC)n1cnc2c(N)ncnc21 [SKF-97620]	2	42	13	34	0	9	6	21	0	26
CNc1nccc(-c2c(-c3ccc(F)cc3)ncn2C2CCN(C)CC2)n1 [SB-222903]	15	0	0	0	16	0	0	0	0	0
Nc1n[nH]c2nnc(-c3ccccc3)cc12 [SB-517389]	0	10	0	0	0	21	15	10	17	5
Nc1nc(-c2ccc3c(N)n[nH]c3c2)cc(N2CCCCC2)n1 [GSK2228768]	0	0	0	0	0	39	0	0	0	0
COC(=O)c1c(-c2ccccc2)c2cc(Cl)ccc2c(=O)n1Cc1ccc(S(C)(=O)=O)cc1	0	0	0	0	10	0	0	0	4	0
Oc1ccc2ncnc(Nc3ccc(OCc4ccccc4)cc3)c2c1 [GI262866]	0	4	0	0	0	0	0	0	0	0
CN1CCC(n2cnc(-c3ccc(F)cc3)c2-c2ccnc(NC3CCNCC3)n2)CC1 [SB-229482]	4	19	0	50	18	0	30	21	0	49
Fc1ccc(-c2ncn(CCCNCc3ccccc3)c2-c2ccncc2)cc1	19	14	0	0	13	0	4	0	0	0
COc1ccc(Nc2nccc(N3CCC(NC(=O)Nc4ccc5c(c4)OCO5)C3)n2)cc1 (centres unmarked) [GSK1379745]	0	15	0	13	0	12	14	2	0	15
Nc1nc(-c2cccnc2)c(-c2ccnc3ccccc23)s1 [GW684083]	0	18	0	72	16	27	11	0	0	31
Nc1nc(-c2ccc3c(N)n[nH]c3c2)cc(N2CCC[C@@H](C(=O)Nc3ccccc3)C2)n1.O=C(O)C(F)(F)F.O=C(O)C(F)(F)F [GSK2288359]	3	13	18	0	0	8	0	11	6	14
CSc1nn2c(=O)cc(N3CCOCC3)nc2n1Cc1cccc(Cl)c1Cl [GSK2347225]	0	0	0	97.1	0	29	35	11	18	4

Compound	%Inh (ULK2) [%]	%Inh (ULK3) [%]	%Inh (VEGFR2) [%]	%Inh (VPS34) [%]	%Inh (VRK2) [%]	%Inh (WEE1) [%]	%Inh (WEE2) [%]	%Inh (WNK1) [%]	%Inh (WNK2) [%]	%Inh (WNK3) [%]
CNc1nccc(-c2c(-c3ccc(F)cc3)ncn2CCCN2CCOCC2)n1 [SB-222516]	0	17	0	0	0	0	9	1	0	0
COc1ccc(Nc2nccc(N3CCC(NC(=O)c4cccc(NC(C)=O)c4)C3)n2)cc1 (centres unmarked) [GSK1379732]	0	11	0	22	41	5	7	0	11	0
Clc1ccc(-c2cc(-c3c[nH]nc3-c3ccccn3)ccn2)cc1 [GW681251]	0	1	0	0	11	18	0	16	0	19
OCCOCCn1ccc2ncnc(Nc3ccc(Oc4cccc(Cl)c4)c(Cl)c3)c21	0	0	0	0	46	0	0	0	0	0
COc1cc2ncnc(Nc3ccc(OCc4ccccc4Br)c(Cl)c3)c2cc1OC.Cl [GI261590]	0	3	0	0	11	0	0	14	0	22
COc1ccc(NC(=O)c2ccc(-c3cc(-c4nnc(C)o4)ccc3C)cc2)cc1 [GW595885]	0	24	0	0	25	0	2	0	1	25
O=C(c1ccc(-c2cc(-c3c[nH]nc3-c3ccccn3)ccn2)cc1)N1CCCC1 [GW792479]	0	0	0	26	0	30	0	0	0	0
Cl.c1ccc(Cn2ccc3cc(Nc4ncnc5ccccc45)ccc32)cc1 [GW275568]	0	9	16	0	0	12	14	5	18	27
COc1ccc(NC(=O)Nc2ccc(C)c(-c3ccc(C(=O)Nc4ccncc4)cc3)c2)cc1 [GSK1398475]	0	0	0	0	0	34	11	4	0	2
Nc1nc(-c2ccccn2)c(-c2ccnc3ccccc23)s1 [GW548057]	0	13	12	9	62	13	0	15	11	50
Fc1cccc(COc2ccc(Nc3ncnc4cc[nH]c34)cc2Cl)c1	14	34	16	18	13	12	4	0	14	0
Nc1nccc2scc(-c3ccc4c(c3)CCN4C(=O)Cc3cc(F)ccc3F)c12 [GSK2587663]	0	6	0	8	0	44	0	33	0	37
Cc1ccc(O)cc1Nc1cc(C(F)(F)F)nc2ccc(-c3ccncc3)cc12 [GW630823]	0	0	0	0	0	0	30	0	0	0
Fc1cccc(COc2ccc(Nc3ncnc4sc(-c5ccc[nH]5)cc34)cc2Cl)c1 [GW707818]	0	1	8	0	26	6	0	12	6	13
COc1ccc(-c2oc3ncnc(N)c3c2-c2ccc(OC)cc2)cc1 [SB-589132]	0	39	16	17	56	33	0	22	35	52
O=C(Nc1ccccc1)Nc1ccc(Oc2ccc3nccn3n2)cc1	0	2		14	0	3	13	0	0	0
Cc1ccc(C)c(NC(=O)NCCNc2ccnc(Nc3ccc(F)cc3)n2)c1 [GSK1379878]	0	0	0	0	0	8	0	0	9	15
NC(=O)c1sc(-n2cnc3ccccc32)cc1OCc1ccccc1F [GSK1024306]	0	9	6	31	7	7	0	3	27	23
CS(=O)(=O)CCNCc1nc(-c2ccc3ncnc(Nc4ccc(OCc5cccc(F)c5)c(Cl)c4)c3c2)cs1.Cl [GW583340]	0	0	1	0	0	9	0	4	9	18
FC(F)(F)c1ccc(-c2nn3ncccc3c2-c2ccnc(Nc3cccc(C(F)(F)F)c3)n2)cc1 [GW828205]	0	0	0	8	0	5	11	0	0	0
FC(F)(F)c1cc(Nc2nccc(-c3c(-c4ccc(Cl)cc4)nn4ncccc34)n2)ccc1Cl [GW829351]	6	0	0	2	56	9	0	0	0	0
